# According to PubChem BioAssay AID504715 (Sanford-Burnham Center for Chemical Genomics, 2011):
# The list shows a part of the results. A number with no mark means an inactive call.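 Rule for the calls: active = compounds giving 40% or more inhibition at 20 µM in any one of the three replicates; inactive = the rest.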
# Biological target: Uracil-DNA glycosylase (Escherichia coli (strain K12)) (UniProt P12295)
# Experiment: uracil-DNA glycosylase inhibition, oligo cleavage readout – biochemical, single concentration, fluorescence, FAM/TAMRA oligo, counter-screen for APOBEC3G inhibitor project, confirmation (AID 504715);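 note: plate controls were DMSO wells with UDG and oligo for no effect and DMSO wells lacking both for full effect; inhibitors lower the FAM signal released by uracil excision and alkaline cleavage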
# Details: UDG counterscreen, at 20 µM, stronger effect = higher value
# Sequence of Uracil-DNA glycosylase (Escherichia coli (strain K12)) (P12295 whole entry, looked up): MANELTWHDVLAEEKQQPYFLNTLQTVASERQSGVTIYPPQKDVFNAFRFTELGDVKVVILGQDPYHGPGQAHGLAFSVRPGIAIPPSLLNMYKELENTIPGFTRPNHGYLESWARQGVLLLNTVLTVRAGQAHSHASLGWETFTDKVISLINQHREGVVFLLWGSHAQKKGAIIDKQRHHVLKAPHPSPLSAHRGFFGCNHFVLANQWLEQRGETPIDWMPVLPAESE
structure (smiles),measurement,value
COC(=O)N(c1ccc(OC)cc1)P1(=S)OCCC(C)O1 (stereo unspecified),inhibition,-3.68%
